Each structure is given as a SMILES string. In all, about 400,000 compounds went through this assay and about 2,100 (0.53%) were called active. About 14% were inconclusive and are not listed. No rule for the calls is given here. Only a selection was taken, and actives are over-represented in it overall.

The target in this assay is Ataxin-2 (Homo sapiens) (UniProt Q99700). Briefly: qHTS for Inhibitors of ATXN expression. It is filed as functional. For orientation: qHTS replaces the single test concentration by a dilution series.
Sequence of Ataxin-2 (Homo sapiens) (Q99700 whole entry): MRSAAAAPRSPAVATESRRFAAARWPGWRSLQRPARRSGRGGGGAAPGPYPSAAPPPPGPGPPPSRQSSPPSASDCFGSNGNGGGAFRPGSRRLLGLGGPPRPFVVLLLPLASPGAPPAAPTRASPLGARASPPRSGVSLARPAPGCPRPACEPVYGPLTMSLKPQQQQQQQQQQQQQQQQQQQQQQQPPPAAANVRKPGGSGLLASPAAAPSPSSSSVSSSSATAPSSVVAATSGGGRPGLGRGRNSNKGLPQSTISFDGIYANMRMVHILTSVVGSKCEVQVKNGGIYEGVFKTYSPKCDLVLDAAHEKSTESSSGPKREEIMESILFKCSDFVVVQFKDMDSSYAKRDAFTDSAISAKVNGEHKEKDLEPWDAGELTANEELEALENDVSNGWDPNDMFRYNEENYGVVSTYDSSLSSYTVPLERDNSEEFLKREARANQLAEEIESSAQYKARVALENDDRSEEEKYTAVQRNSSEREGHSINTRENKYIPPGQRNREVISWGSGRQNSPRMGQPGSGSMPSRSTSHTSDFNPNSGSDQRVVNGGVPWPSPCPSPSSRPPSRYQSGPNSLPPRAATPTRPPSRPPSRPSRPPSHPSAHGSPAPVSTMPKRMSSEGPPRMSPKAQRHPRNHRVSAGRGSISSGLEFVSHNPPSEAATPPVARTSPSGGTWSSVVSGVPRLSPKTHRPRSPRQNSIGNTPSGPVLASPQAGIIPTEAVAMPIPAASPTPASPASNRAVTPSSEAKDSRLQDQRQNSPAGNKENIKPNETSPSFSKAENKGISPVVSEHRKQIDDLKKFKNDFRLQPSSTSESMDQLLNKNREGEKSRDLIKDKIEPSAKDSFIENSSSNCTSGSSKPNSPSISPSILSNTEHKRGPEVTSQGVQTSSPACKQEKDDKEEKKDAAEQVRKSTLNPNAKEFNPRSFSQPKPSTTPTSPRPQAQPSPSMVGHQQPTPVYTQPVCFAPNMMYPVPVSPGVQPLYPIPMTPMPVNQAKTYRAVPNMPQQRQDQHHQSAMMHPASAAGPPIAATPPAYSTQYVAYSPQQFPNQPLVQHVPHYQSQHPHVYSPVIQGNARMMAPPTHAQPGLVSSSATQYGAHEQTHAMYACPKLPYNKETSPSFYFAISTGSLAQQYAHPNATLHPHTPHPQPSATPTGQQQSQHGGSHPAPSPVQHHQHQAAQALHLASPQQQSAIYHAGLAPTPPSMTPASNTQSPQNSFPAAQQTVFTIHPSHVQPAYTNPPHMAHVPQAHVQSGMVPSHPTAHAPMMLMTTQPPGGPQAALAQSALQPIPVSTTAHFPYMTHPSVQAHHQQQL
For the molecule `COc1ccc2nc(-c3ccco3)c(-c3ccco3)nc2c1`, the Potency result was “inactive”.
For `O=S(=O)(NCc1csc(-c2cccs2)n1)c1ccc(Cl)cc1` the value was “inactive”; for `O=C(c1cc2cc(Cl)ccc2[nH]1)N1CCc2ccccc2C1`, “inactive”.
Consider `Clc1cccc(Cc2c(-c3ccco3)nc3ccc(Br)cn23)c1`, for which the Potency is 31.6 µM (active).
For `CCCn1c(=N)c(C(=O)NCc2cccnc2)cc2c(=O)n3cccc(C)c3nc21` the value was “inactive”; for `CCOc1ccc(Nc2nc3c(S(=O)(=O)c4cccc(Cl)c4)nnn3c3ccsc23)cc1`, “inactive”; for `CCOC(=O)c1cc2c(=O)n3ccccc3nc2n(C(C)C)/c1=N/C(=O)c1ccco1`, “inactive”.
Next, `Nc1c(C(=O)NCc2ccccc2)c2nc3ccccc3nc2n1CCCN1CCOCC1`: “inactive”; `CCOC(=O)C1=C(C#N)C(C(=O)OCC)c2ncccc21` (centres undefined): “inactive”.
For `O=C(CN1C(=O)NC(Cc2c[nH]c3ccccc23)C1=O)Nc1ccc(F)c(F)c1F` (centres undefined) the value was “inactive”; for `Cn1c(=O)c(=O)n(C)c2cc(S(=O)(=O)CCC(=O)NCc3ccccc3)ccc21`, “inactive”.
In the case of `CCN(CC)c1ccc2c(C)c(-c3ccc(N)cc3)c(=O)oc2c1`, the Potency entry was “inactive”.
For `CNC(=O)c1sc(N2N=C3/C(=C/c4ccccc4)CCCC3C2c2ccccc2)nc1C` (centres undefined) the value was “inactive”; for `C=CCC[C@@H](Cc1ccc(F)cc1)C(=O)OC[C@@H]1CCCN1C(=O)[C@@H](CC=C)CC(=O)N[C@@H](CO)Cc1ccccc1`, 28.2 µM (active); for `Cc1[nH]n(-c2ccccc2)c(=O)c1N=Nc1nccs1`, 39.8 µM (active).
Next, `N#CCCN(C(=O)CCl)c1cccc(Cl)c1`: 8.91 µM (active); `COc1ccc(-c2c(C(F)(F)F)nn3c(O)cc(-c4ccccc4)nc23)cc1`: “inactive”.
With `COCCCNC(=O)c1ccc2nc3ccccc3c(=O)n2c1`, the Potency entry was “inactive”.
For `Cc1ccc(OCCCN2CCC(C(O)(c3ccccc3)c3ccccc3)CC2)cc1` the value was 35.5 µM (active).
For `Cc1cc(F)ccc1S(=O)(=O)Nc1ccc2c(c1)CCCN2C(=O)c1cccs1` the value was 39.8 µM (active); for `COc1cccc(C2=CC(c3ccc(OC)c(OC)c3OC)n3ncnc3N2)c1` (centres undefined), “inactive”.
Next, `CCOC(=O)c1nnn(-c2ccc([N+](=O)[O-])cc2)c1C`: “inactive”.
Turning to `CCn1c(/C=C/c2cc[n+](C)cc2)nc2ccccc21`, the Potency result was “inactive”.
In the case of `COc1ccc(/C=N/NC(=O)c2c(C)nc3ccc(Cl)cn23)cc1OC`, the Potency result is “inactive”.
Next, `CN1CCN(c2ccc([N+](=O)[O-])c(-n3nc(-c4ccccc4)c4ccccc4c3=O)c2)CC1`: 35.5 µM (active).
For `Cc1nc(N2N=C(c3ccc(Cl)cc3)CC2c2ccco2)sc1C(=O)N(C)C` (centres undefined) the value was “inactive”; for `Cc1cc(C)n(-c2ccc(C(=O)NCC(=O)Nc3cc(Cl)ccc3Cl)cc2)n1`, “inactive”.
Next, `CSc1c(C#N)c(O)nc2c1CCc1ccccc1-2`: “inactive”; `Cc1cc(C)cc(NC(S)=NCCN(C2CCCCC2)C2CCCC2)c1`: 39.8 µM (active).
In the case of `CC(C)CCNC(=O)c1cc2c(=O)n3ccccc3nc2s1`, the Potency result is “inactive”.
For `C=CC[C@@H](Cc1ccc(F)cc1)C(=O)OC[C@H]1CCCN1C(=O)[C@H](CC=C)CC(=O)N(CCO)Cc1ccccc1` the value was 35.5 µM (active).
Consider `CN1C(=O)c2cccc3c(Br)ccc(c23)C1=O`, for which the Potency entry is “inactive”.
Next, `COc1ccc2c(CNCCc3cccs3)c(C(=O)O)n(Cc3cccc(F)c3)c2c1`: 35.5 µM (active).
Next, `C[C@H]1C(c2ccc(F)cc2)=NN(c2ccccc2)[C@@H]1CO`: “inactive”; `O=C1OC(c2ccc3ccccc3c2O)(c2ccc3ccccc3c2O)c2ccccc21`: 17.8 µM (active); `Cc1ccc2c(c1)OC(c1ccc3c(c1)OCCO3)CC2=O` (centres undefined): “inactive”.
Next, `CC(CCc1ccco1)NC(=O)Cn1ncc2c(=O)oc3ccccc3c21` (centres undefined): “inactive”; `CCOc1ccc(NC(=O)CN2CCN(CC(=O)Nc3ccccc3OC)CC2)cc1`: “inactive”.
Turning to `COCCCNC(=O)/C(C#N)=C/c1c(N2CCN(c3ccccc3)CC2)nc2ccccn2c1=O`, the Potency entry was “inactive”.
Turning to `N=c1c(C(=O)NC2CCCC2)cc2c(=O)n3ccccc3nc2n1CC1CCCO1` (centres undefined), the Potency entry is “inactive”.
For `CC(=O)Nc1cccc(C(=O)/C=C/c2ccc(Br)cc2)c1` the value was 20 µM (active); for `O=[N+]([O-])c1cncc([N+](=O)[O-])c1Nc1cccc(O)c1`, 22.4 µM (active).
For `O=C(c1ccc([N+](=O)[O-])cc1)N1CCC(n2nnc3cc(F)ccc32)CC1` the value was “inactive”.
Next, `CNC(=O)c1ccc(NC(=O)C2CCN(S(=O)(=O)c3cccc(C(F)(F)F)c3)CC2)cc1`: “inactive”.
As to `Clc1ccc2[nH]c3c(c2c1)CNCC3`, the Potency entry is “inactive”.
Next, `CCCn1c(=N)c(C(=O)NCc2ccco2)cc2c(=O)n3cc(C)ccc3nc21`: “inactive”; `Cc1c(S(=O)(=O)N2CCN(c3cccc(C(F)(F)F)c3)CC2)c(=O)n(C)c(=O)n1C`: “inactive”.
For `COc1ccc2c(c1)C(=O)N(c1ccc(C)cc1C)C(=O)C2` the value was 35.5 µM (active).
For `O=C(c1cc(Br)c(Br)s1)N1CCc2ccccc2C1` the value was “inactive”; for `Cc1c(C(=O)Nc2ccc3c(c2)OCCO3)sc2nc(-c3ccccc3)cn12`, 39.8 µM (active); for `CCCCCCCCN1C(=O)[C@H](CC(=O)NCC2CCCCC2)C[C@@]2(C(=O)OC)CCCCC=C12`, 25.1 µM (active).
Take `CN(CC(=O)Nc1cccc(C(F)(F)F)c1)S(=O)(=O)c1ccc2[nH]c3c(c2c1)CCCC3`: the Potency is 35.5 µM (active).
Next, `CC1=CC(=O)C=C(C)C1=NOC(=O)/C=C\c1ccccc1`: “inactive”; `Cc1noc(C)c1COC(=O)c1cc(S(=O)(=O)N2CCOCC2)ccc1F`: “inactive”; `N#CCCn1nc(-c2ccc(Br)cc2)cc1Nc1ccccc1NC(=O)C(F)(F)F`: “inactive”.
Regarding `Brc1ccccc1-c1nnc(SCc2nc3ccccc3s2)o1`, the Potency entry was “inactive”.
Next, `COc1ccc(C2C=C(c3ccc(Cl)cc3)Nc3nc(NC(=O)CCC(=O)O)nn32)cc1` (centres undefined): “inactive”; `COc1ccc(CNCCC(c2ccc3c(c2)OCO3)c2ccccc2OC)cc1` (centres undefined): 22.4 µM (active); `CCOCCCn1c(=N)c(C(=O)NCc2cccnc2)cc2c(=O)n3ccccc3nc21`: “inactive”.
For `COc1ccc(-c2c3c(nc4sc(C(=O)Nc5ccccc5)c(N)c24)CCC3)cc1`, the Potency entry was “inactive”.
For `Cc1nn(C)c(C)c1CCC(=O)N1CCCC(Nc2ccc(C(C)C)cc2)C1` (centres undefined) the value was 39.8 µM (active).
Regarding `Cc1cccn2c(=O)c3cc(C(=O)NCC4CCCO4)c(=N)n(CC4CCCO4)c3nc12` (centres undefined), the Potency entry is “inactive”.
Next, `Cc1ccc2[nH]c3c(c2c1)CN(C(=O)CN1CCCCC1)CC3`: “inactive”; `O=C(OCC(=O)N1CCCC1)c1c[nH]c2ccccc12`: “inactive”; `COCC(C)n1c(SCc2cc(=O)n3cc(C)ccc3n2)nc2ccccc2c1=O` (centres undefined): “inactive”.
For `COc1cc(CNCCCN2CCOCC2)cc(Br)c1OCc1ccc(Cl)cc1` the value was 33.6 µM (active).
For `O=C(NC1CCCC1)c1cc2c(=O)n3ccccc3nc2s1` the value was “inactive”.
As for `CC(C)(C)N1C(=O)c2ccc(C(=O)Nc3cc(C(=O)O)cc(C(=O)O)c3)cc2C1=O`, the Potency entry was “inactive”.
Next, `COc1ccc(OC)c(NC(=O)c2ccc(OC3CSC3)cc2)c1`: “inactive”; `Oc1ccc2nnc3c(Br)cnn3c2c1`: “inactive”; `CNc1ccc2c3c(cccc13)C(=O)N(C)C2=O`: “inactive”.
For `NC(=O)c1cc2ccc(O)cc2o/c1=N\c1ccccc1` the value was “inactive”; for `Cc1oc2ccc(O)c(CN3CCCC3)c2c1C(=O)Nc1ccc(C(C)C)cc1`, 15.8 µM (active); for `COc1cc(OC)nc(Nc2nc(C(N)Cc3ccc(Cl)cc3)cs2)n1` (centres undefined), 35.5 µM (active).
Next, `COc1ccc(CCNS(=O)(=O)c2ccc3c(c2)CCCC3)cc1OC`: “inactive”.
As to `NNC(=O)c1sc(-c2ccccc2)cc1N`, the Potency entry was “inactive”.
Next, `O=C1N=C(N2CCCCC2)S/C1=C\c1ccc(Br)cc1`: “inactive”; `Cc1ccc(S(=O)(=O)Nc2nc3n(n2)C(c2ccc(F)cc2)C=C(c2ccccc2)N3)cc1` (centres undefined): “inactive”; `Cc1c(N=C2N=C(NC(=O)c3ccc(F)cc3)c3ccccc32)c(=O)n(-c2ccccc2)n1C`: “inactive”.
As to `CCc1nc2ccc(C(=O)NCc3ccccc3OC)cn2c1N(C)Cc1ccc(OC)cc1`, the Potency was 17.8 µM (active).
Next, `COc1ccc(CN(C(=O)COc2ccc(C)c(C)c2)C2CCS(=O)(=O)C2)cc1OC` (centres undefined): “inactive”; `COc1ccc(C2OC3=Nc4cc(C)c(C)cc4NC3=C2O)cc1` (centres undefined): “inactive”.
Consider `CC(Nc1nc(-c2ccc(F)cc2)cs1)c1nc2cc(Cl)c(Cl)cc2n1CCCO` (centres undefined), for which the Potency is 39.8 µM (active).
For the molecule `Cc1oc(C(N)=O)cc1COc1ccc(C(N)=O)cc1`, the Potency result is “inactive”.

Values taken from ChEMBL document CHEMBL1201862, “PubChem BioAssay data set” (2004).
